Compounds with a hit are over-represented: about 11% of the library has one in this group of screens.
HPGD block: blocks human HPGD enzyme activity; Potency, µM, for the others: at the top dose activity change, negative = inhibition, usual class: inhibitors; purified HPGD, NADH fluorescence kinetic, PGE2 substrate; P15428; actives 4.3% (n = 150,000); active = well fitted inhibition curve with a large enough effect, not every such curve was filed as active; inconclusive = small, poorly fitted or top-dose-only effect, or another doubt; inactive = no such curve, though single readings can be large or run the other way; also: potency is read from the fitted curve at half-maximal effect
Target sequence (P15428 whole entry, looked up): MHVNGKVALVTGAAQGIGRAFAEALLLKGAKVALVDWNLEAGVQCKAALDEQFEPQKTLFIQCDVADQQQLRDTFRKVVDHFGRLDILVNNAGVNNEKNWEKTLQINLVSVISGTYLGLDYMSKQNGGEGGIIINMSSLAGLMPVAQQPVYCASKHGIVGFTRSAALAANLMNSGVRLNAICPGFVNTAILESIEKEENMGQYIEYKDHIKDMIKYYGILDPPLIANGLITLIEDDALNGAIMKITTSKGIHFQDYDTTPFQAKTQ
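NADH formation kinetics: reaction with 30 uM PGE2 and 1 mM NAD+ (final), 20 nM enzyme, Tris-HCl pH 8 with Tween 20, after 15 min compound preincubation at room temperature. Fluorescence change, last versus first of five reads.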
IMPase Li cell: cell-permeable IMPase inhibitors with lithium potentiation | Potency, µM (highest dose often 59.4 µM), without a hit: at the highest dose activity, negative = IMPase inhibition, most hits filed as inhibitors | actives 0.35% (n = 210,000) | CHO-M1 cells, IP1 TR-FRET (IP-One), carbachol + lithium;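 also: IP1 builds up when IMPase is blocked and the TR-FRET signal falls; potency is read from the fitted curve at half-maximal effect; plate controls were basal vehicle for no effect and high inhibitor control for full effect; nearly all actives have a fitted effect of over 50% in size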
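Lithium-sensitised IP1 accumulation assay; M1-expressing CHO cells treated 30 min at 37C with compound. Competitive antibody detection by time-resolved FRET followed a 10 min room-temperature lysis step.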
PNC inhibitor: perinucleolar compartment assembly inhibition; PC3M PTB-GFP, PNC prevalence imaging, 16 h; hits give low values; activity change (PNC), negative = inhibition, % at 10 µM; actives 3.1% (n = 140,000);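 active = readout at or below -70, meaning at least 70% loss of cells showing the perinucleolar compartment, a nuclear body marking cancer cells; inconclusive = readout between -30 and a set limit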;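 also: plate controls were DMSO wells for no effect and camptothecin positive control wells for full effect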
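PC3M cells stably expressing PTB-GFP, 750–1000 cells/well, treated 16 h at 37 °C with compound (23 nl of library stock), in duplicate. After paraformaldehyde fixation and Hoechst stain, imaged at 20x; PNC prevalence scored by image analysis.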
NPSR antagonist: blocks cAMP signaling of the human neuropeptide S receptor | CHO-NPSR cells, cAMP TR-FRET, antagonist mode | Potency, µM (titrated, usually from 38.3 µM), inactives show at the highest dose activity change, negative = inhibition, usual class: inhibitors | AID 1461 | actives 1% (n = 220,000); also: potency is read from the fitted curve at half-maximal effect; nearly all actives have a fitted effect of over 50% in size
ALDH1A1 block: inhibitors of human aldehyde dehydrogenase 1A1. actives 7.3% (n = 220,000). P00352. Purified ALDH1A1, NADH fluorescence, propionaldehyde substrate. Potency, µM (series often up to 75.3 µM), inactives show top-dose activity, negative = inhibition, actives largely listed as inhibitors; active = well fitted inhibition curve with a large enough effect, not every such curve was filed as active; inconclusive = small, poorly fitted or top-dose-only effect, or another doubt; inactive = no such curve, though single readings can be large or run the other way;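 also: potency is read from the fitted curve at half-maximal effect; plate controls were no enzyme wells and a reference inhibitor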
Target sequence (P00352 whole entry, looked up): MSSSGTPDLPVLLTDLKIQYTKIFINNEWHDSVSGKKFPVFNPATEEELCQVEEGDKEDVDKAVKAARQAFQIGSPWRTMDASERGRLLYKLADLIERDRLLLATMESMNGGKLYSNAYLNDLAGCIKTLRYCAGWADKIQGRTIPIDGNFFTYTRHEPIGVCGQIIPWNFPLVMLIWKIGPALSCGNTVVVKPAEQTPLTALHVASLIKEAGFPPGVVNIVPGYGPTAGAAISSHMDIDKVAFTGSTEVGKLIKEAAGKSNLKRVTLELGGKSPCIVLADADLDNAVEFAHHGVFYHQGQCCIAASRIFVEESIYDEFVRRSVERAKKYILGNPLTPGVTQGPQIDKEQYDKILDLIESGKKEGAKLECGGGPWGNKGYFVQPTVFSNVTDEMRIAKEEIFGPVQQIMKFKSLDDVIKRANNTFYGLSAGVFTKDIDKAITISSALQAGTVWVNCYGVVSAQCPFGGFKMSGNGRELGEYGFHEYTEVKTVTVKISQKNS
IMPase cell inh: membrane-permeable compound that blocks inositol monophosphatase. CHO-M1 cells, IP1 accumulation, HTRF TR-FRET ratio. inhibition (IP1 accumulation), % at 46.1 µM. 120,000 tested, under 10 active. AID 901; active = well fitted curve in the direction sought with a large enough effect in the signal ratio, not every such curve was filed as active; inconclusive = small, poorly fitted or top-dose-only effect, or a change in a side signal; inactive = no such curve, though single readings can be large or run the other way; the % refers to the signal ratio;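 also: cells stimulated with carbachol in lithium chloride buffer; plate controls were DMSO basal wells for no effect and reference inhibitor wells for full effect; higher means more IMPase inhibition seen as more IP1 and lower FRET ratio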
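CHO-M1, 2000 cells/well, cultured 16–30 h; cpd up to 46 uM; carbachol (50 uM solution, stimulation buffer w/ 50 mM LiCl, pH 7.4), 30 min 37C; IP-One TR-FRET, 10 min RT; Ex 320/Em 665, 620; Hill-fit AC50.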
Starred values were filed as active, the others as inactive; ? = inconclusive; / = not tested or not shown; [ ] = another dose, or the depositor's remark. Unless noted, calls follow the shape of the dose curve; as a rule, active = well fitted curve in the direction sought with a large enough effect; inconclusive = small, poorly fitted or top-dose-only effect, or another doubt; inactive = no such curve, though single readings can be large; an effect the other way counts as inactive or inconclusive. Unless noted, % is scaled to controls: 0 for no effect and ±100 for the full control effect.

SMILES	HPGD block	IMPase Li cell	PNC inhibitor	NPSR antagonist	ALDH1A1 block	IMPase cell inh
Cc1ccc(S(=O)(=O)N2CCN(C(C)C(=O)Nc3ccccc3-c3ccccc3)CC2)cc1 (configuration not stated)	0%	14%	-25	-17%	7.9µM*	/
CCCCN(CC)S(=O)(=O)c1ccc2c(c1)CCCN2C(C)=O	-6%	26%[38.3 µM]	-10	-6%[46.1 µM]	?	9
CN(C(=O)COC(=O)c1cncc(Br)c1)C1CCS(=O)(=O)C1 (configuration not stated)	/	5%	/	13%	2%	/
CCC(Sc1ccc2nnc(-c3ccc(OC)c(OC)c3)n2n1)C(=O)O (configuration not stated)	14µM*	-27%[38.3 µM]	37	5%[46.1 µM]	?	-15
Cn1c(=O)n(C)c2cc(NS(=O)(=O)c3ccc(C(C)(C)C)cc3)ccc21	/	9%	/	-6%	0.56µM*	/
COc1ccc(C(=O)NC2=NCCS2)cc1S(=O)(=O)N1CCCCC1C (configuration not stated)	/	2%	/	12%	-4%	/
COc1ccc2oc(-c3ccccc3)c(C(N)=O)c2c1	?	11µM*	0	6%[46.1 µM]	?	3
CC1(C)CC(=O)C2=C(C1)N(Cc1cccnc1)C(=O)C2(NC(=O)c1cccnc1)C(F)(F)F (configuration not stated)	-6%	-9%[38.3 µM]	50	-22%[46.1 µM]	3%	5
C[C@@]1(C(NC(=O)Cc2ccc(C(F)(F)F)cc2)c2ccc(-c3ccccc3)cc2)C[C@H]1C1CCCCC1 (some centres not stated)	1%	-7%	/	/	11%	/
O=C(CSc1ncc(C(F)(F)F)cc1Cl)N1CCN(S(=O)(=O)c2ccccc2)CC1	?	-1%[38.3 µM]	-1	?	?	10
COc1cc(CNc2ccc3c(c2)CCC3)cc(OC)c1O	-27%	8%	-20	15%[46.1 µM]	20µM*	-13
O=C(c1ccc2ncsc2c1)N1CCN(c2ccc(O)cc2)CC1	-1%	-3%[38.3 µM]	15	-9%[46.1 µM]	-9%	2
CCN(CC)C(=O)c1c(NC(=O)c2ccccc2)sc(C)c1C	-11%	-5%[38.3 µM]	-8	-15%[46.1 µM]	0%	-4
COc1ccc(CN(C(=O)CSc2nnc(-c3ccccc3C)o2)c2ccc(F)cc2)cc1	?	9%	72	-26%[46.1 µM]	2.5µM*	12
O=C(NC1CCCc2ccccc21)c1ccc(Cl)nc1 (configuration not stated)	-18%	-2%[38.3 µM]	-25	-13%[46.1 µM]	?	5
COC(=O)c1ccc(C)c(NS(=O)(=O)c2ccc(OC)cc2)c1	-2%	-5%[38.3 µM]	-94*	?	0.79µM*	6
CCc1nn(CCCC(=O)N2CCc3ccccc3C2)c(=O)c2cc3occc3n12	32µM*	10%[38.3 µM]	60	-17%[46.1 µM]	?	10
COc1ccc(NS(=O)(=O)c2ccc(NC(=S)NC(=O)/C=C/c3ccccc3)cc2)nn1	-15%	5%	-9	7.9µM*	?	-2
O=C(Nc1nnc(CCS(=O)(=O)c2ccc(Br)cc2)s1)c1ccc([N+](=O)[O-])cc1	-5%	2%[38.3 µM]	-12	-11%[46.1 µM]	15%	9
Cc1cccc(C(=O)CC(=O)c2cc(Cl)ccc2O)c1	16µM*	23%[38.3 µM]	26	?	1%	-1
Cn1nnnc1SCC(=O)Nc1ccccc1N1CCCCC1	5%	-2%	-7	10%[46.1 µM]	11%	?
O=C(Nc1ccc(Cl)c(Cl)c1)Nc1nnc(CSc2ccccc2)s1	-4%	8%	20	-40%	12%	/
Cc1ccc(C2C3=C(CCCC3=O)Nc3[nH]c(=S)[nH]c(=O)c32)cc1 (configuration not stated)	10µM*	-2%[38.3 µM]	6	4%[46.1 µM]	?	7
NC(=S)c1cc2ccc(O)cc2oc1=O	?	3.2µM*	9	5µM*	?	?
COc1ccc(OC)c(C2CC(=O)Nc3ccc4ccccc4c32)c1 (configuration not stated)	/	/	/	/	/	-5
SMILES	HPGD block	IMPase Li cell	PNC inhibitor	NPSR antagonist	ALDH1A1 block	IMPase cell inh
COc1cccc2c1C(=O)c1c(O)c3c(c(O)c1C2=O)C[C@@](O)(C(=O)CO)C[C@@H]3OC1C[C@@H](N)[C@H](O)[C@H](C)O1 (some centres not stated)	-6%	17%	/	/	-12%	/
CC(C)Cn1c(Br)nc2c1c(=O)n(CCC#N)c(=O)n2C	18µM*	10%[38.3 µM]	-123*	-18%[7.67 µM]	-5%	1
COc1ccc(OC)c(/C=N/NC(=O)C(=O)NCc2cccnc2)c1	/	16%	/	23%	?	/
O=C(Nc1ccc(S(=O)(=O)Nc2ncccn2)cc1)c1ccc2ncsc2c1	/	/	/	5%	7.1µM*	/
COc1ccc(OC)c(NC(=O)N2CCCC(C(=O)c3ccccc3OC)C2)c1 (configuration not stated)	/	14%	/	24%	13µM*	/
C#CCN1C(=O)C(O)(CC(=O)c2ccc(OC)c(OC)c2)c2ccccc21 (configuration not stated)	-15%	21%[38.3 µM]	?	-2%[46.1 µM]	0.35µM*	8
CCCCCCCCC/C=C/CC1CC(=O)OC1=O (configuration not stated)	-16%	13%	/	/	28µM*	/
CCCc1nc2cc(Cl)c([N+](=O)[O-])cc2o1	/	18%	/	-17%	?	/
Cc1cccc(NC(=S)NC(=O)/C=C/c2ccco2)c1	/	0%	/	-15%	24µM*	/
Cc1noc(C)c1COC(=O)c1cccc(S(=O)(=O)N2CCCCCC2)c1	-2%	17%[38.3 µM]	?	0%[7.67 µM]	?	12
COc1ccc(CN(C)CC(=O)NC(C)c2ccccc2)cc1OC (configuration not stated)	/	0%	/	12%	3%	/
Cc1ccc(C(=O)c2nocc2C(=O)c2cccs2)cc1	22µM*	27%[38.3 µM]	-20	-20%[46.1 µM]	3.2µM*	-5
O=C(NCCCn1ccnc1)C1CC(c2ccccc2Cl)=NO1 (configuration not stated)	/	/	/	4%	/	/
CN(C)/C=C/C(=O)c1ccc(Br)cc1	/	-5%	/	7%	-15%	/
NS(=O)(=O)c1ccc(CCNC(=O)NC2(C(F)(F)F)Oc3ccccc3O2)cc1	-12%	14%	-100*	-17%[46.1 µM]	8%	3
O=C(/C=C/c1ccc(Cl)cc1)NC(=S)Nc1ccc(NC(=O)c2ccco2)cc1	-12%	4%	-112*	-5%	15%	-6
CCOC(=O)Cc1csc(NC(=O)CCS(=O)(=O)Cc2ccccc2)n1	-4%	11%[38.3 µM]	29	-6%[46.1 µM]	20µM*	3
CC1(C)CC(=O)C(CC(=O)Nc2ccc(S(N)(=O)=O)cc2)=C(O)C1	-13%	3%	-90*	14%	?	0
Cc1cccc(NC(=O)NCC(c2cccnc2)N2CCOCC2)c1 (configuration not stated)	-10%	-5%[38.3 µM]	47	-8%[46.1 µM]	8%	5

High-throughput results as filed in PubChem.
